This is a sample that favours compounds with a hit; in the whole collection about 4.7% have one here.
TRHR agonist – qHTS for Small Molecule Agonists and Allosteric Enhancers of Human TRH Receptor: Primary Screen for Agonists; Thyrotropin-releasing hormone receptor (Homo sapiens), P34981; TRHR cells, calcium flux fluo-8, FDSS agonist mode; activation, % at 2 µM; hit rate 0.18% among 360,000; note: 0% is about no effect
Target sequence (P34981 whole entry, looked up): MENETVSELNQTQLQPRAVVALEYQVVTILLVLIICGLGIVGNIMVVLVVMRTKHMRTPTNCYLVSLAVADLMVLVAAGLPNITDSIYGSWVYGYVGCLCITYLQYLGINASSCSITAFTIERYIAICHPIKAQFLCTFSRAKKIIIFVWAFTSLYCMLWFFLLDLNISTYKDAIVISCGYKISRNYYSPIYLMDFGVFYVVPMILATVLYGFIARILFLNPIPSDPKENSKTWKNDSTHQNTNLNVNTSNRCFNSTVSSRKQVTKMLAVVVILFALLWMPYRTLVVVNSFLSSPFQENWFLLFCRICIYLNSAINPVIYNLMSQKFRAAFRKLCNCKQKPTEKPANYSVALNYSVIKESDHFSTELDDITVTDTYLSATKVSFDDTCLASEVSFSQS
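Steps: seed TRHR cells overnight; add fluo-8 no-wash Ca dye, RT 30 min–1.5 h; record 10 s baseline; pin-transfer compounds; monitor fluorescence 1 cycle/s for the agonist window. Calcium increases flag candidate agonists.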
D1 PAM – Potentiators of Human D1 Dopamine Receptor: qHTS. hit rate 0.036% among 360,000. HEK293 TREx D1 cells, calcium flux, dopamine EC20 potentiation. D(1A) dopamine receptor (Homo sapiens), P21728. potentiation, % at 10 µM. AID 504651, 2011; in the data active = potentiation above about 30%; note: 0% is about no effect
TRHR PAM – qHTS for Small Molecule Agonists and Allosteric Enhancers of Human TRH Receptor: Primary Screen for Enhancers; TRHR cells, fluo-8 calcium fluorescence, EC20 TRH enhancement; enhancement, % at 2 µM; hit rate 0.66% among 360,000; AID 493056, 2011; in the data active = enhancement above about 30%; note: 0% is about no effect
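Enhancer read-out: after compound pinning and an initial kinetic agonist-mode read, an EC20 of TRH (10 nM final) was injected and fluo-8 calcium signal (Ex 480/Em 530) followed at 1 s/cycle for 100 cycles in TRHR-expressing cells.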
D1 ag – Allosteric Agonists of the Human D1 Dopamine Receptor: qHTS; D(1A) dopamine receptor (Homo sapiens), P21728; activation, % at 2 µM; AID 504660, 2011; hit rate 1% among 360,000; HEK293 T-REx D1 cells, calcium flux, agonist mode; note: 0% is about no effect
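Agonism was scored from calcium flux recorded over 180 s (1 read/s) after pintool compound addition, following a 10-cycle baseline. Cells were inducible force-coupled HEK293 TREx D1, plated overnight at 30 C and loaded with no-wash calcium dye.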
D1 antag – Antagonist of Human D 1 Dopamine Receptor: qHTS. AID 504652, 2011. activity change, negative = inhibition, % at 10 µM. HEK293 TREx D1 cells, calcium flux, dopamine EC80; stronger effect = lower value. hit rate 3.2% among 360,000; in the data active = activity change below about -30%; note: % is set by controls: 0 for no effect and ±100 for the full control effect
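Tetracycline-induced HEK293 Trex D1 cells, force-coupled to calcium, dye-loaded; compounds added and read 180 s, then EC80 dopamine added and calcium flux tracked kinetically another 180 s.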
The depositor's hits bear a star; / = no result given; ! = not confirmed by another sample. Cut-off read from the data, not from the text of the source, unless noted: active = activation above about 30%; inactive = the rest.

SMILES | TRHR agonist | D1 PAM | TRHR PAM | D1 ag | D1 antag
Cc1ccc(SCc2c(C(=O)N/N=C/c3ccncc3)nnn2-c2nonc2N)cc1 | -0.6 | -9.8 | -0.7 | 6.5 | -41.6*
COc1ccc(-n2nc3c(c2NC(=O)C(=O)NCc2ccccc2)CSC3)cc1 | 0.0 | -0.2 | -0.9 | 2.7 | /
COc1ccc(C)cc1NC(=O)C1CCN(S(=O)(=O)c2ccc3[nH]c(=O)oc3c2)CC1 | 0.1 | -5.1 | -1.4 | 1.4 | -14.4
CC(O)CNCCOc1ccccc1OCc1ccccc1 (stereo unspecified) | -3.3 | -7.1 | -1.5 | 7.5 | -17.5
O=C(Nc1cccc(Cl)c1)Nc1ccon1 | 0.5 | -6.4 | 38.6* | 5.5 | -7.4
NC(=O)c1nsc(C(=O)N(c2ccc(Cl)cc2)C(C(=O)NCC2CCCO2)c2cccs2)c1N (stereo unspecified) | 1.1 | -4.8 | -4.8 | 1.5 | -33.5*
CC(C)c1ccc(NC(=O)NCc2ccccn2)cc1 | 0.2 | 3.5 | -1.6 | 4.1 | -33.9*
CC1=C(C(=O)Nc2ccccc2)C(c2cccnc2)n2nc(SCc3ccccc3Cl)nc2N1 (stereo unspecified) | 1.0 | -1.2 | -3.8 | -0.8 | -35.2*
Cc1ccc(NC(=O)CN(C)S(=O)(=O)c2cccs2)cc1F | 1.5 | -2.8 | 1.3 | 1.9 | -37.3*
COC(=O)c1ccc(NC(=O)Nc2nnc(N(C)C3CCCCC3)s2)cc1 | -0.4 | 2.6 | -1.0 | -0.7 | -54.7*
COc1cc(CNCCc2ccccc2)cc(Cl)c1OCc1ccccc1 | -2.1 | 17.3 | 9.0 | 40.1* | 12.4
COc1ccc(NC(=O)C(OC(=O)CNC(=O)c2ccccc2)c2ccccc2)cc1F (stereo unspecified) | 0.5 | 5.2 | 1.8 | -0.1 | -6.0
O=C(COc1ccccc1[N+](=O)[O-])N1CCN(S(=O)(=O)c2ccccc2)CC1 | 0.0 | -11.1 | 2.9 | 1.6 | -95.5*
Cc1ccccc1CNC(=O)CN1C(=O)CCCc2ccccc21 | -0.3 | 5.8 | 2.4 | -0.8 | -0.2
CC(=O)c1ccc(N2CCN(S(=O)(=O)c3ccc(-c4coc(C)n4)cc3)CC2)cc1 | 0.0 | -5.5 | -0.9 | 2.7 | 2.7
Cc1ccc(NC(=O)CSc2nc3c(oc4ccccc43)c(=O)n2Cc2ccco2)cc1F | 0.2 | 0.4 | 19.9 | 1.2 | -6.7
COc1ccc(Cn2ccnc2SCC(=O)Nc2ccccc2F)cc1 | -0.9 | -6.2 | -4.7 | 2.3 | -30.9*
Cc1ccc(NC(=O)COc2ccc(CCO)cc2-n2nc3ccccc3n2)cc1C | 0.6 | -8.8 | -2.8 | 4.9 | -71.7*
CCOC(=O)c1ccccc1-n1c(C)cc(C2N=C(N)Nc3nc4ccccc4n32)c1C (stereo unspecified) | 0.1 | -5.5 | 0.8 | 2.2 | -35.6*
CN(C)CC1CCCCC1C1(O)c2ccccc2CSc2sccc21 (stereo unspecified) | -0.5 | -15.7 | 15.5 | 78.3* | -2.2
O=C(Nc1ccc(F)c(Cl)c1)Nc1ccc(Cl)cn1 | 0.6 | -1.4 | 4.7 | 0.3 | 5.3
CCOC(=O)c1ccc(S(=O)(=O)NCCN(CC)CC)cc1 | 0.4 | 6.8 | 0.6 | 12.3 | -21.1
CC(=O)Cn1cnc2sc(-c3ccccc3)cc2c1=O | 1.2 | -2.7 | -1.7 | 0.9 | -36.4*
Cc1ccccc1CNC(=O)C(C)N(c1ccccc1)S(C)(=O)=O (stereo unspecified) | -1.0 | -1.9 | 5.4 | 2.8 | -14.5
c1ccc(Nc2c3c(nc4ccccc24)CCC3)cc1 | -1.1 | -10.7 | -0.5 | 4.3 | /
SMILES | TRHR agonist | D1 PAM | TRHR PAM | D1 ag | D1 antag
Cc1ccc2c(c1)c(=O)c(S(=O)(=O)c1ccc(C)c(C)c1)cn2CC(=O)Nc1ccccc1 | 1.7 | -1.9 | 10.4 | 1.4 | -47.5*
COc1ccccc1N(CC(=O)NCCSCc1ccc(Cl)cc1)S(C)(=O)=O | -0.4 | -6.6 | 3.4 | 5.9 | -58.3*!
Cc1ccc(S(=O)(=O)c2nnn3c2nc(NC(C)C)c2cc(Cl)ccc23)cc1C | -0.3 | -4.4 | -3.8 | 0.0 | -52.0*
COc1ccc(C)cc1Nc1n[n+](-c2ccccc2)c(-c2ccc(N(C)C)cc2)s1 | 0.6 | -19.1 | -8.0 | 1.2 | -56.8*
CCOc1cccc2sc(N(CCCN(C)C)C(=O)Cc3ccccc3)nc12 | 7.1 | 0.8 | 1.4 | 36.8* | -1.2
CCOC(=O)c1sc2nc(C)nc(Nc3ccc(OC)cc3)c2c1C | -0.6 | -0.7 | -1.2 | 2.3 | -30.2*
O=C(COc1cccnc1[N+](=O)[O-])N1CCN(S(=O)(=O)c2ccccc2)CC1 | 0.2 | -1.9 | -0.2 | 0.4 | 0.6
Cc1cccc(N2CCN(Cc3nc(-c4ccccc4Cl)oc3C)CC2)n1 | 0.4 | -6.8 | -4.8 | 0.9 | -31.3*
Cc1cc(-c2csc3nc[nH]c(=S)c23)cc(C)c1C | -1.9 | -5.0 | -6.7 | 17.1 | -48.7*
Cc1ccc(Cl)cc1N(C)C(=O)c1cc2c(Cl)nc3ccccc3c2s1 | -0.2 | -4.2 | -2.2 | 5.0 | 7.1
CCOc1ccc(CN2CCN(Cc3cc4ccccc4[nH]3)CC2CCO)cc1 (stereo unspecified) | 23.8 | 6.0 | -7.3 | 41.0* | -30.2*
N#Cc1ccsc1NC(=O)c1cccc([N+](=O)[O-])c1 | 2.4 | 1.8 | -2.1 | 4.0 | 10.6
CCOC(=O)c1ccc(NC(=O)C2=C(C)C(=O)OC23CCCCCC3)cc1 | 0.8 | -1.9 | 8.4 | 3.8 | -13.1
CC(=O)c1[nH]c(C)c(C(=O)NCc2ccc(Cl)cc2)c1C | -0.7 | -1.2 | -3.1 | 38.8* | 2.3
O=C(Nc1ccccc1N1CCCC1)c1cccc(Cl)c1Cl | -0.7 | -1.6 | -7.6 | 1.7 | -31.7*
CCSc1nnc2c(n1)OC(c1sccc1C)N(C(C)=O)c1ccccc1-2 (stereo unspecified) | -1.1 | -0.2 | 0.9 | 0.7 | 3.1
CC/C(=N/Nc1ccccc1)c1cnnc(-c2ccccc2)n1 | -0.6 | -4.2 | 1.3 | -2.6 | -11.9
CCc1nn(CC(=O)NC(C)C)c(=O)c2cc3cc(F)ccc3n12 | -0.3 | -4.2 | -9.1 | -1.0 | 10.8
CCOc1ccc2nc(N(CCN(C)C)C(=O)c3cc4ccccc4cc3OC)sc2c1 | 0.3 | -4.7 | -0.6 | 4.8 | 1.5
COc1ccccc1NC(=O)C1=C(C)Nc2nc(SCc3ccccc3)nn2C1c1cccc(O)c1 (stereo unspecified) | 0.4 | 0.0 | 1.0 | 2.0 | -5.3
O=C1/C(=C\c2ccc(O)c(O)c2)SC(=S)N1Cc1ccccc1 | -0.9 | 4.8 | -1.6 | 77.5* | -4.1
CC(=O)N1c2ccc(S(=O)(=O)NCC3CCC(C(=O)Nc4cccc(C)c4C)CC3)cc2CC1C (stereo unspecified) | -0.3 | -5.2 | 5.9 | 3.0 | 4.0
Cc1ccc(C2C=C(c3ccccc3)Nc3nc(NS(=O)(=O)c4ccccc4)nn32)cc1 (stereo unspecified) | 13.1 | -3.2 | 8.5 | 30.9* | 10.3
